In ChEMBL document CHEMBL4513216, “Probing the Open Global Health Chemical Diversity Library for Multistage-Active Starting Points for Next-Generation Antimalarials” (ACS Infect Dis, 2020):
Hit rate of the full screen: of about 69,000 compounds, about 8,600 (12%) showed an effect of 50% or more. The entries come from a sample that favours strong results as a whole.

test system: Plasmodium berghei; test: Screen against P. berghei liver stage (PbLuc), transformed with Luciferase, at 10uM; format: functional, HepG2; settings: tested at 10 uM

**Q.** Which INHIBITION does the source give for `CSCCCN(CCN1CCOCC1)Cc1ccco1` here?
**A.** Its INHIBITION is 45.8%.

**Q.** For `COCCN1C(=O)C2(CCC(C(=O)Nc3ccc(C)cc3)CC2)N=C1C` (configuration not stated), which INHIBITION is on record?
**A.** Its INHIBITION is 31.4%.

**Q.** `O=C(C1CC(=O)N(c2ccccc2Br)C1)N1CCCCCC1` (configuration not stated) was tested. Which INHIBITION did it give?
**A.** Its INHIBITION is 21.8%.

**Q.** For `c1cc(CN2CCC3(CCOCC3COCC3CC3)CC2)co1` (configuration not stated), which INHIBITION is on record?
**A.** Its INHIBITION is 38.3%.

**Q.** How did the INHIBITION turn out when `Cc1cncc(C2CCCN(C(=O)c3cnco3)C2)n1` (configuration not stated) was run?
**A.** Its INHIBITION is 39.7%.

**Q.** How did the INHIBITION turn out when `c1csc(CCNC2CCc3ncnn3C2)c1` (configuration not stated) was run?
**A.** The INHIBITION was 68.8%.

**Q.** For `O=C(c1ccnn1-c1ccc2ccccn12)N1CCCC1`, which INHIBITION is on record?
**A.** Its INHIBITION is 30.3%.

**Q.** How did the INHIBITION turn out when `O=C(NCCOCC(F)(F)F)c1ccc(-c2ccccc2)[nH]c1=O` was run?
**A.** Its INHIBITION is 14.4%.

**Q.** Which INHIBITION does the source give for `O=C(NCc1cc[nH]n1)NCC(O)c1ccccc1F` (configuration not stated) here?
**A.** The INHIBITION was 7.12%.

**Q.** How did the INHIBITION turn out when `CO[C@H]1CN(C(=O)c2nc(-c3ccccc3)[nH]c2C)CC[C@H]1N` was run?
**A.** The INHIBITION was 5.78%.

**Q.** How did the INHIBITION turn out when `CN(C)c1cnnc(N2CCN(C(=O)CCC3CCCCC3)CC2)c1` was run?
**A.** The INHIBITION was 76.7%.

**Q.** How did the INHIBITION turn out when `CC(C)(C)c1ccc(C2(C(=O)NCCS(N)(=O)=O)CC2)cc1` was run?
**A.** Its INHIBITION is 68.5%.

**Q.** How did the INHIBITION turn out when `CC(C)(O)CN1CCN(C(=O)COCc2ccccc2Cl)CC1` was run?
**A.** The INHIBITION was 23.1%.

**Q.** `Cc1c(Cl)cc(C(=O)NCCc2ncnn2C)cc1Cl` was tested. Which INHIBITION did it give?
**A.** Its INHIBITION is 42%.

**Q.** For `COc1ccc(CN2CCn3c(C(=O)N(C)C)cnc3C2)cc1`, which INHIBITION is on record?
**A.** Its INHIBITION is 26.4%.

**Q.** With `CC1(C)CN(CC(O)C(C)(C)C)C(=O)CN(C(=O)c2ccccc2)C1` (configuration not stated) as the molecule, how does the INHIBITION read?
**A.** Its INHIBITION is 4.07%.

**Q.** `Cc1cccc(CN2CCC(c3csc4nccn34)CC2)n1` was tested. Which INHIBITION did it give?
**A.** Its INHIBITION is 15.55%.

**Q.** How did the INHIBITION turn out when `COCCCNS(=O)(=O)c1ccc(N2CCCCS2(=O)=O)cc1` was run?
**A.** The INHIBITION was 73.4%.

**Q.** How did the INHIBITION turn out when `Cn1cc(CN2CCCCC2c2ccc(-c3cnn(C)c3)nc2)cn1` (configuration not stated) was run?
**A.** The INHIBITION was 25.8%.

**Q.** With `CNC(=O)COC1COC2(CCN(c3ccc(C)nn3)CC2)C1` (configuration not stated) as the molecule, how does the INHIBITION read?
**A.** Its INHIBITION is 54.1%.

**Q.** How did the INHIBITION turn out when `c1cncc(OC[C@@H]2CCC[C@@]23CNCCO3)c1` was run?
**A.** The INHIBITION was -2.27%.

**Q.** With `CNC(=O)[C@H]1C[C@@H]2CCN(c3nnc(C)s3)C[C@@H]2O1` as the molecule, how does the INHIBITION read?
**A.** The INHIBITION was 21.8%.

**Q.** Which INHIBITION does the source give for `CCNC(=O)[C@@H]1C[C@H](N)CN1Cc1ccc2cccc(Cl)c2n1` here?
**A.** The INHIBITION was 35.4%.

**Q.** For `Cc1nc(C2CCCN(C(=O)COCCc3ccccc3)C2)no1` (configuration not stated), which INHIBITION is on record?
**A.** The INHIBITION was 11.2%.

**Q.** `CCN(C(=O)CCCOc1ccccc1F)c1ccncc1` was tested. Which INHIBITION did it give?
**A.** Its INHIBITION is -26.8%.

**Q.** Which INHIBITION does the source give for `O=S(=O)(c1ccccc1)N1CCC2(CCCN2Cc2ccc(Cl)cc2)C1` (configuration not stated) here?
**A.** Its INHIBITION is 91.7%.

**Q.** With `Cc1ccc(NC(=O)NCC2(O)CCCC2)cc1C` as the molecule, how does the INHIBITION read?
**A.** Its INHIBITION is -108%.

**Q.** Which INHIBITION does the source give for `CCC(NC1Cc2ccccc2C1)c1ccc(S(C)(=O)=O)cc1` (configuration not stated) here?
**A.** Its INHIBITION is 29.4%.

**Q.** `Cc1cc(C)n(C2CN(CC(=O)N(C)Cc3cnn(C)c3)C2)n1` was tested. Which INHIBITION did it give?
**A.** Its INHIBITION is 32.9%.

**Q.** For `CC(C)c1ccc(C2CC(=O)Nc3c2cnn3C)cc1` (configuration not stated), which INHIBITION is on record?
**A.** The INHIBITION was 14.7%.

**Q.** With `CN1CCCC(CCC(=O)N2CCc3[nH]c(-c4ccccc4)nc3C2)C1` (configuration not stated) as the molecule, how does the INHIBITION read?
**A.** Its INHIBITION is 23%.

**Q.** For `CSc1ccc(S(=O)(=O)NC2CNC(=O)C2)cc1` (configuration not stated), which INHIBITION is on record?
**A.** The INHIBITION was 42.1%.

**Q.** For `CCC(CC)CS(=O)(=O)NC(=O)C1CCC1`, which INHIBITION is on record?
**A.** Its INHIBITION is 7.49%.

**Q.** With `CSCC[C@@H](CO)Nc1ccc(-c2nc(-c3ccccc3C)no2)cn1` as the molecule, how does the INHIBITION read?
**A.** The INHIBITION was 36.5%.

**Q.** With `Cc1nccc(N2CCN(C3CCOCC3)CC(C(=O)N(C)C)C2)n1` (configuration not stated) as the molecule, how does the INHIBITION read?
**A.** Its INHIBITION is 25.8%.

**Q.** `CCCn1c(C)c(CC(=O)NCCC(N)=O)c2c1CC(C)(C)CC2=O` was tested. Which INHIBITION did it give?
**A.** The INHIBITION was 69.6%.

**Q.** Which INHIBITION does the source give for `O=C(CC1CCCCC1)NC1CCCCNC1=O` (configuration not stated) here?
**A.** Its INHIBITION is -65.3%.

**Q.** For `O=C(CSc1nnc(N2CCOCC2)s1)NC(=O)Nc1ccccc1`, which INHIBITION is on record?
**A.** The INHIBITION was -1%.

**Q.** `O=c1cc(Cn2cncn2)nc2n1CCCN(CCN1CCCC1)C2` was tested. Which INHIBITION did it give?
**A.** The INHIBITION was 16.6%.

**Q.** How did the INHIBITION turn out when `O=S(=O)(N1CCCC1)N1CC(c2ccnc(Nc3ccccn3)n2)C1` was run?
**A.** Its INHIBITION is 26.7%.

**Q.** `COc1ncccc1CN1CCC2(CC1)COCCN2C` was tested. Which INHIBITION did it give?
**A.** Its INHIBITION is 70.4%.

**Q.** For `O=C(c1ccncc1F)N1CCc2ncnc(N3CCOCC3)c2CC1`, which INHIBITION is on record?
**A.** The INHIBITION was 5.44%.

**Q.** Which INHIBITION does the source give for `COCCO[C@H]1CCN(Cc2ccsc2)[C@H]1Cc1cccnc1` here?
**A.** The INHIBITION was -67.6%.

**Q.** For `c1ccc(N2CCCC3(CCN(Cc4nccs4)C3)C2)nc1` (configuration not stated), which INHIBITION is on record?
**A.** Its INHIBITION is 29.1%.

**Q.** With `Cc1n[nH]c(C)c1NC(=O)CN1CCCC1c1noc(C2CC2)n1` (configuration not stated) as the molecule, how does the INHIBITION read?
**A.** The INHIBITION was 26.5%.

**Q.** How did the INHIBITION turn out when `CC(=O)N1CCCN(C(=O)C(C)n2cncn2)CC1` (configuration not stated) was run?
**A.** Its INHIBITION is 10%.

**Q.** For `CCC(c1ccccc1)N1CCN(CCO)CC1` (configuration not stated), which INHIBITION is on record?
**A.** Its INHIBITION is 52.1%.

**Q.** For `Cc1nc(C2CCCN(C(=O)c3ccc(S(C)(=O)=O)cc3)C2)no1` (configuration not stated), which INHIBITION is on record?
**A.** Its INHIBITION is -29.8%.

**Q.** How did the INHIBITION turn out when `O=C(NCc1ccc(CN2CCCC2)cc1)NC1(CO)CCCC1` was run?
**A.** Its INHIBITION is 62.8%.

**Q.** `CC(CC(=O)N1CCCN(Cc2nccn2C)CC1)n1cccc1` (configuration not stated) was tested. Which INHIBITION did it give?
**A.** The INHIBITION was 18.9%.

**Q.** For `Cc1cc(C)n(Cc2cccc(C(=O)N(CCC#N)CCC#N)c2)n1`, which INHIBITION is on record?
**A.** The INHIBITION was 56%.

**Q.** How did the INHIBITION turn out when `CCCc1nc(C(C)(C)NC(=O)C2CC(=O)N(C3CCCC3)C2)no1` (configuration not stated) was run?
**A.** The INHIBITION was -15.5%.

**Q.** Which INHIBITION does the source give for `COc1cccc(CN2C[C@@H]3COC[C@]3(CN3CCOCC3)C2)c1` here?
**A.** The INHIBITION was 29.9%.

**Q.** With `COc1ccc(CN2CCc3ncnc(C4CCOC4)c3CC2)cc1` (configuration not stated) as the molecule, how does the INHIBITION read?
**A.** The INHIBITION was 24.6%.

**Q.** How did the INHIBITION turn out when `O=S(=O)(c1ccc(F)cc1)N1CC[C@H]2[C@H]1CCN2c1ncccn1` was run?
**A.** The INHIBITION was 2.4%.

**Q.** For `O=C1NCCN2CCN(C(=O)NCCc3ccccc3)CC12` (configuration not stated), which INHIBITION is on record?
**A.** The INHIBITION was 61.1%.

**Q.** How did the INHIBITION turn out when `CC(C)NC(=O)C1Cc2nc(-c3ccsc3)sc2N1CC1CC1` (configuration not stated) was run?
**A.** The INHIBITION was 23.3%.
